A number with no mark means an inactive call. Inconclusive results are not listed. Activity calls are given as the source filed them. Unless noted, calls follow the shape of the dose curve; as a rule, active = well fitted curve in either direction with a large enough effect (not every such curve was filed as active); inconclusive = small, poorly fitted or top-dose-only effect, or another doubt; inactive = flat fitted curve, though single readings scatter.
Legend:
[1] = target: Lysosomal acid glucosylceramidase (Homo sapiens) (UniProt P04062); experiment: Glucocerebrosidase-p2 (AID 348; in the data active = potency below about 10 µM; also: potency is read from the fitted curve at half-maximal effect); conditions: purified GBA, blue fluorogenic substrate, 40 min
How it was run: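 Normal human glucocerebrosidase (0.2 nM) with blue fluorogenic substrate (80 uM final) in citrate/phosphate pH 5.9 with 10mM sodium taurocholate, 0.01% tween-20; 40 min RT, NaOH/glycine stop; fluorescence Ex 365/Em 440; AC50 from a titration from 0.6 nM upwards.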

[2] = AP1 Signaling Pathway (AID 357); conditions: ME-180 AP-1-bla reporter, EGF-induced, beta-lactamase ratio, 5 h; at 7.69 µM (top of the series) unless noted;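 also: ME-180 reporter cells stimulated with EGF at its EC50 level; % is scaled to controls: 0 for no effect and ±100 for the full control effect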
How it was run: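 First, ME-180 AP-1-bla cells were cultured overnight at 37 °C in low-serum Opti-MEM. Next, titrated compounds with EC50 EGF were incubated 5 hours. Finally, CCF4 was added for 2.5 hours and the 460/530 nm ratio recorded.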

[3] = target: Cytochrome P450 1A2 (Homo sapiens) (UniProt P05177); experiment: p450-cyp1a2 (AID 410; calls by dose curve; also: potency is read from the fitted curve at half-maximal effect;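 as to activity change, negative = inhibition: -100% = full effect of reference inhibitor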); conditions: recombinant CYP1A2, luciferin-ME demethylation, luminescence; series mostly up to 11.4 µM
How it was run: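 20nM CYP1A2, 100uM Luciferin-ME (=Km), 100mM KPO4; cpd 10 min RT; +NADPH regen, 60 min RT; stop/detect 20 min; luminescence. Normalized to furafylline 57 uM = full inhibition.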

[4] = NFAT Signaling Pathway (AID 444); conditions: Jurkat NFAT-bla M1, carbachol, beta-lactamase ratio, 5 h; at 7.69 µM (top of the series) unless noted;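 also: carbachol stimulus at about its EC50 of 1 µM final; % is scaled to controls: 0 for no effect and ±100 for the full control effect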
How it was run: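 Jurkat cells carrying an NFAT-driven β-lactamase reporter and co-transfected muscarinic M1 receptor were treated with compound plus carbachol (1 uM final, an EC50 level) for 5 h at 37 °C. CCF4 loading followed for 1 h at RT; 460/530 nm ratio gave %activity.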

[5] = Stat Signaling Pathway (AID 446); conditions: ME-180 (cervical carcinoma) SIE beta-lactamase reporter, IL-6 stimulated, 5 h; at 7.69 µM (top of the series) unless noted;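 also: ME-180 cervical cancer cells given 40 pM IL-6 alongside compound; SIE-controlled beta-lactamase reporter measured as 460/530 nm FRET emission ratio; % is scaled to controls: 0 for no effect and ±100 for the full control effect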
How it was run: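 Compound effects on IL-6-induced STAT reporter activity were measured in ME-180 cells. After overnight culture, cells were co-treated with 40 pM IL-6 for 5 hrs before beta-lactamase substrate loading at room temperature.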

[6] = target: Glucocorticoid receptor (Homo sapiens) (UniProt P04150); experiment: GR-GFP Redistribution (AID 450;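 active = compounds whose dose series gives a full or clear partial fitted curve of increased nuclear translocation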; also: potency is read from the fitted curve at half-maximal effect); conditions: U2OS GR-GFP nuclear translocation, laser cytometry, 2 h
[7] = target: Glucocorticoid receptor (Homo sapiens) (UniProt P04150); experiment: GR-EFC Redistribution (AID 451; calls by dose curve; also: potency is read from the fitted curve at half-maximal effect); conditions: CHO-K1 GR-EFC translocation, beta-gal luminescence, 2 h
How it was run: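 CHO-K1 cells stably expressing nuclear-localized β-gal enzyme acceptor and GR fused C-terminally to the enzyme donor fragment; ligand-driven nuclear translocation restores β-gal by complementation. Compounds titrated up to 46 uM final, 2 h at 37 °C; luminescence read.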

[8] = target: Mitogen-activated protein kinase 10 (Mus musculus) (UniProt Q61831); experiment: JNK3 AlphaScreen Assay (AID 530); conditions: JNK3 lysate, c-Jun phosphorylation; series mostly up to 11.4 µM;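 also: kinase came from lysate of stimulated human HepG2 cells; signal reports phosphorylation of biotinylated GST-cJun 1-79 at Ser73 with 10 µM ATP; % is scaled to controls: 0 for no effect and ±100 for the full control effect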
How it was run: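 Biotinylated GST-cJun(1-79) served as substrate for JNK3 in HepG2 lysates stimulated with IL-1beta and TNF-alpha. ATP was 10 uM final, pH 7.6. Ser73 phosphorylation was quantified by AlphaScreen (680 nm excitation).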

[9] = target: 3',5'-cyclic-AMP phosphodiesterase 4B (Homo sapiens) (UniProt Q07343); experiment: qHTS Assay for Inhibitors of PDE-IV (AID 607; active = well fitted activation curve with a large enough effect in the main read-out, with a control signal flat, not every such curve was filed as active; also: % of control where 0% means no effect); conditions: HEK293 ACTOne CNG channel cells, membrane potential fluorescence; series mostly up to 22.9 µM
How it was run: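 ACTOne HEK293 cells carry a modified cAMP-gated CNG channel and express endogenous PDE4; plated 1000 cells/well, compounds up to 22.9 uM final. Membrane-potential dye fluorescence (ex 535/em 590) was read; parental cells received 10 uM forskolin + 100 uM RO 20-1724.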

[10] = target: Cytochrome P450 3A4 (Homo sapiens) (UniProt P08684); experiment: qHTS Assay for Inhibitors and Substrates of Cytochrome P450 3A4 (AID 884; active = well fitted curve in the direction sought with a large enough effect; an effect the other way counts as inactive or inconclusive; also: potency is read from the fitted curve at half-maximal effect; nearly all actives have a fitted effect of over 50% in size); conditions: recombinant CYP3A4, Luciferin-PPXE luminescence; series mostly up to 57.1 µM
How it was run: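 Luminescent readout of luciferin produced by CYP3A4 (20 nM) dealkylation of Luciferin-PPXE, 25 uM (its KM). NADPH-driven reaction ran 60 min at RT after 10 min compound preincubation; data scaled to 57 uM ketoconazole as 100% inhibition.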

[11] = target: Cytochrome P450 3A4 (Homo sapiens) (UniProt P08684); experiment: qHTS Assay for Activators of Cytochrome P450 3A4 (AID 885; active = well fitted curve in the direction sought with a large enough effect; an effect the other way counts as inactive or inconclusive; also: nearly all actives have a fitted effect of over 65% in size); conditions: recombinant CYP3A4, Luciferin-PPXE luminescence, 60 min; series mostly up to 11.4 µM
How it was run: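 CYP3A4 activity: Luciferin-PPXE O-dealkylation, 25uM substrate, 200mM KPO4, RT throughout. Read-out is luciferase luminescence; higher values reflect activation.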

[12] = target: Cytochrome P450 2C19 (Homo sapiens) (UniProt P33261); experiment: qHTS Assay for Inhibitors and Substrates of Cytochrome P450 2C19 (AID 899; active = well fitted curve in the direction sought with a large enough effect; an effect the other way counts as inactive or inconclusive; also: nearly all actives have a fitted effect of over 60% in size; also: potency is read from the fitted curve at half-maximal effect); conditions: recombinant CYP2C19, luciferin-H EGE luminescence; series mostly up to 11.4 µM
How it was run: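 In 50mM KPO4, the reaction held 5nM enzyme and KM-level (10uM) Luciferin-H EGE; it ran 60 min at 37C after NADPH regeneration and a 10 min compound preincubation. Luminescence values were scaled to 57uM ketoconazole as complete inhibition.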

[13] = target: Cytochrome P450 2D6 (Homo sapiens) (UniProt P10635); experiment: qHTS Assay for Inhibitors and Substrates of Cytochrome P450 2D6 (AID 891; active = well fitted curve in the direction sought with a large enough effect; an effect the other way counts as inactive or inconclusive; also: potency is read from the fitted curve at half-maximal effect; nearly all actives have a fitted effect of over 60% in size); conditions: recombinant CYP2D6, luciferin-ME EGE luminescence; series mostly up to 11.4 µM
How it was run: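 Luminescent read-out of luciferin formed by 5 nM human CYP2D6 demethylating 30 uM Luciferin-ME EGE (Km level) over 60 min at room temperature after NADPH regeneration addition. Data normalized to full inhibition by 1.43 uM quinidine.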

Chain of Lysosomal acid glucosylceramidase (Homo sapiens) (P04062 whole entry, looked up): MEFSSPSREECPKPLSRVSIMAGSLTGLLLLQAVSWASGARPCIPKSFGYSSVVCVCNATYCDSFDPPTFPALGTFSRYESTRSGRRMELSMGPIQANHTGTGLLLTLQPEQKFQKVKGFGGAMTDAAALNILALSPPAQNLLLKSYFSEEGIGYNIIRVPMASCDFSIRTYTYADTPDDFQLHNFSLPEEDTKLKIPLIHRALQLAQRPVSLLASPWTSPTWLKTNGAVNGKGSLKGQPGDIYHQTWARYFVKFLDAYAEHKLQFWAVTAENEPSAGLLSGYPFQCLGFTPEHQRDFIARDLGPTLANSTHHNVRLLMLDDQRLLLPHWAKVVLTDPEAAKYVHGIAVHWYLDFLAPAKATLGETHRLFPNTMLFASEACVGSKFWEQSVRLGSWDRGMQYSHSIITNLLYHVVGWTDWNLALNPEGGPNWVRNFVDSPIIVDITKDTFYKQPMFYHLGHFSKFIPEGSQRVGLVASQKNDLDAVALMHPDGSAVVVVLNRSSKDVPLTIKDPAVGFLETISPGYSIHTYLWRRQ
Chain of Glucocorticoid receptor (Homo sapiens) (P04150 whole entry, looked up, the tested form may be a part): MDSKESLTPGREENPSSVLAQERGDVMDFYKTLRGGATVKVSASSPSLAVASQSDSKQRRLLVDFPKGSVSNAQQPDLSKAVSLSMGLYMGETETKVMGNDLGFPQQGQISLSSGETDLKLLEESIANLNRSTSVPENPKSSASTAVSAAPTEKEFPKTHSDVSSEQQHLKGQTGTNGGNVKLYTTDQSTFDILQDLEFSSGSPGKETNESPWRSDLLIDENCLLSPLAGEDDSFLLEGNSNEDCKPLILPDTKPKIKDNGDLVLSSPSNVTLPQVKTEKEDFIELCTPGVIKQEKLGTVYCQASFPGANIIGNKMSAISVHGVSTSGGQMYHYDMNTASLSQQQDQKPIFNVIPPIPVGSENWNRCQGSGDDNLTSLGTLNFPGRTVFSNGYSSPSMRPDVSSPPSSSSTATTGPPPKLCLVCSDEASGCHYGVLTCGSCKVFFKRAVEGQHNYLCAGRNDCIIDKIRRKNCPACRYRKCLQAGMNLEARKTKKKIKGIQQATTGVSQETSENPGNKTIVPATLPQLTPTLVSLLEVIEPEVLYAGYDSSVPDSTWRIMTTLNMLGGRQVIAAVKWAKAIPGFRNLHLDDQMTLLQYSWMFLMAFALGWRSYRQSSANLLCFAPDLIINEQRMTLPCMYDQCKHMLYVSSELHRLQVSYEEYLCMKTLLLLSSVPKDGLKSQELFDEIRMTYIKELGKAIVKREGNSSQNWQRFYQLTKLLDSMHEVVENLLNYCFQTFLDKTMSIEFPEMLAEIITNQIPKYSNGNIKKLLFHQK
Chain of Cytochrome P450 3A4 (Homo sapiens) (P08684 whole entry, looked up): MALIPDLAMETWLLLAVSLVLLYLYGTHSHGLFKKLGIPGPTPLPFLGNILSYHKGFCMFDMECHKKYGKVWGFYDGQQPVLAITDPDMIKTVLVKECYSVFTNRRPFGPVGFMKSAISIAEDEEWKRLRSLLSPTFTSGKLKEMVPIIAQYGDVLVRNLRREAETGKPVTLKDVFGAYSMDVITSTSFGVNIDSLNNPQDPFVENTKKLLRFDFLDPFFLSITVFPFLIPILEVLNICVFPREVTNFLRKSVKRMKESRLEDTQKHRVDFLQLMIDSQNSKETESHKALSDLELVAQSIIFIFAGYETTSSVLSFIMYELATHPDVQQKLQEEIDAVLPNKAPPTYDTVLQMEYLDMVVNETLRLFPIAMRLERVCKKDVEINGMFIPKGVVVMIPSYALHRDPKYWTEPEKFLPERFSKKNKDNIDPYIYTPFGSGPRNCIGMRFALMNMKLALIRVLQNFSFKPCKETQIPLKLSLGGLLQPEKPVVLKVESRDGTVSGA
Chain of Cytochrome P450 1A2 (Homo sapiens) (P05177 whole entry, looked up): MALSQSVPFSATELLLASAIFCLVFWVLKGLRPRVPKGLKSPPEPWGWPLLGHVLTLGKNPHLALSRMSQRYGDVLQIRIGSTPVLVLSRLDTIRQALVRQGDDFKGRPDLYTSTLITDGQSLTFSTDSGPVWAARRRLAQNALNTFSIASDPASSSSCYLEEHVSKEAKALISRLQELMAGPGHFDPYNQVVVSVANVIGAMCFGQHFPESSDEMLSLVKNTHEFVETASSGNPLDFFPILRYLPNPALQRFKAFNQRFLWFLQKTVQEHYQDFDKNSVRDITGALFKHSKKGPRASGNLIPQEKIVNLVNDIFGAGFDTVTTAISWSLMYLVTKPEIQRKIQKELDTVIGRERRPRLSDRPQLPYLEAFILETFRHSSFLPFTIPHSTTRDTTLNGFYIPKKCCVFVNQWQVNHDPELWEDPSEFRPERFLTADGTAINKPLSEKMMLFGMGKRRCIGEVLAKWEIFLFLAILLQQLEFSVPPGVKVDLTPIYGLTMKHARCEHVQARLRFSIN
Chain of 3',5'-cyclic-AMP phosphodiesterase 4B (Homo sapiens) (Q07343 whole entry, looked up): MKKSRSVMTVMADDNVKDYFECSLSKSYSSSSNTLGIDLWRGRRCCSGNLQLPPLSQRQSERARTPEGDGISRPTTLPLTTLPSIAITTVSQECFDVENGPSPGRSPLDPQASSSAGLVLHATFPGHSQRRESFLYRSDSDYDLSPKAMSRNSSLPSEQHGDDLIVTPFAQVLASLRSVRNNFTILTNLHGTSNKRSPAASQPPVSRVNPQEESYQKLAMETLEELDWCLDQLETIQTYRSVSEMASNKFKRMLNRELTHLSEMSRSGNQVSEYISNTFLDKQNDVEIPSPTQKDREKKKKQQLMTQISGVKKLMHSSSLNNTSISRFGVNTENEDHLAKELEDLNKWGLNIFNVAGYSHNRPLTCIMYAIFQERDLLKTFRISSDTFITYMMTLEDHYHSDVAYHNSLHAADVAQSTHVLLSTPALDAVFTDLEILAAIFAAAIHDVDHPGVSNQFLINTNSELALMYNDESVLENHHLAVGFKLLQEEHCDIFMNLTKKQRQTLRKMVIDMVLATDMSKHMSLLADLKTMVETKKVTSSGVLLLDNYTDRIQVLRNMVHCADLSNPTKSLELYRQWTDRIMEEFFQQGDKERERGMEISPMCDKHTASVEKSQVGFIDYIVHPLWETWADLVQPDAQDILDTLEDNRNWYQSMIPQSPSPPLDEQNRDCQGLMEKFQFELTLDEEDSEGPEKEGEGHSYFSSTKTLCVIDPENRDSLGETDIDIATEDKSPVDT
Chain of Cytochrome P450 2C19 (Homo sapiens) (P33261 whole entry, looked up): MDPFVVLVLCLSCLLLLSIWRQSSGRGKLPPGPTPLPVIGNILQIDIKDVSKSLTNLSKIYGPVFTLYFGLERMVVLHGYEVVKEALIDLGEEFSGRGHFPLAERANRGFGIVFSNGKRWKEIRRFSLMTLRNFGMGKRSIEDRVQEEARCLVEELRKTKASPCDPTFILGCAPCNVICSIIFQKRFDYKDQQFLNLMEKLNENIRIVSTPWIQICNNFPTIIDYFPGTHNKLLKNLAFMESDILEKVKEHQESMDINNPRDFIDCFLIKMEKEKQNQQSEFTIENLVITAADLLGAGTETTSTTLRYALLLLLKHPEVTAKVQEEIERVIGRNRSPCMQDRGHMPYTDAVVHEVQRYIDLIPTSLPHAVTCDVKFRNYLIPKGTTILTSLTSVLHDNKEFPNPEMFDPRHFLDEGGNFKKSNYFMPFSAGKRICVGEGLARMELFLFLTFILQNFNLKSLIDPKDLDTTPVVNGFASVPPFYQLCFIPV
Chain of Cytochrome P450 2D6 (Homo sapiens) (P10635 whole entry, looked up): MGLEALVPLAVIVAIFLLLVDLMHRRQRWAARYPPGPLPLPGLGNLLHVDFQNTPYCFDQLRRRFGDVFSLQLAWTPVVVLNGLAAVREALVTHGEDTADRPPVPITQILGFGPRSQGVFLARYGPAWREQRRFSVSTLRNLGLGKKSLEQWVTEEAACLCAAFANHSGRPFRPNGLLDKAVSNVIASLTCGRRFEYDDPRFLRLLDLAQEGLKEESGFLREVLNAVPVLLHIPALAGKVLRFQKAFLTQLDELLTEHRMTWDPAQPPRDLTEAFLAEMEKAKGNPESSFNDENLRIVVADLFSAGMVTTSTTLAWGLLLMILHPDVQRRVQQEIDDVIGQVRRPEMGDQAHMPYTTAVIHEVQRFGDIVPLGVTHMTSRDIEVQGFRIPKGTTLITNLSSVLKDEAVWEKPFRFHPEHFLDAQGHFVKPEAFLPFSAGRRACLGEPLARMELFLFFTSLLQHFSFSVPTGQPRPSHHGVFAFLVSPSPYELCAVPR

Compound | Potency [1] [µM] | activity change, negative = inhibition [2] [%] | Potency [3] | activity change, negative = inhibition [4] [%] | activity, negative = inhibition [5] [%] | Potency [6] [µM] | Potency [7] [µM] | Potency [8] | Potency [9] | Potency [10] | Potency [11] | Potency [12] | activity change, negative = inhibition [3] | Potency [13]
O[C@@H](C1=C/C(=C\c2ccncc2)c2ccccc21)c1ccncc1 | > 11.4 | 6.34 | 0.1 µM (active) | -26.9 | -15.9 | > 46 | > 9.22 | inactive | inactive | 0.794 µM (active) | inactive | 0.158 µM (active) |  | 
CC(C)(C)C(=O)[C@H]([C@@H](c1ccccc1)N1CCOCC1)N1CCOCC1 | > 11.4 | 0.675 | inactive | 16.7 | 2.4 | > 46 | > 9.22 | inactive | inactive | 2.51 µM (active) | inactive |  |  | 
COc1ccc(Oc2ncc3nc(C)c(=O)n(-c4ccc(OC)cc4)c3n2)cc1 | > 11.4 | -21.8 | 15.8 µM (active) | -15.1 | -16.4 | > 9.22 | > 46 | inactive | inactive | 3.98 µM (active) | inactive |  |  | 
Cn1c(=O)c2[nH]c(CCCCc3nc4c([nH]3)c(=O)n(C)c(=S)n4C)nc2n(C)c1=S | > 11.4 | 1.54 |  | -2.84 | -5.06 | > 46 | > 9.22 | inactive | inactive | 1.26 µM (active) | inactive | inactive | -13.8% [at 2.29 µM] | 
CSC1(SC2=NCCN2)SC2(NCCN2)S1 | > 11.4 | -0.329 | 0.398 µM (active) | -0.372 | 5.32 | > 46 | > 9.22 | inactive | inactive | 1.26 µM (active) | inactive | 1.58 µM (active) |  | 3.98 µM (active)
Cc1cc2c(cc1C)NC1=C(N2)O[C@H](c2c[nH]c3ccc(COc4ccccc4)cc23)C1=O | > 11.4 | -28.4 | 2.51 µM (active) | 2.39 | -5.89 | > 46 | > 9.22 | inactive | inactive | 3.98 µM (active) | inactive | 0.501 µM (active) |  | 
COc1cc(Cl)c(CC(=O)c2c[nH]c3ccccc23)cc1OC | > 11.4 | -19.9 | 1 µM (active) | 26.5 | -15.8 | > 46 | > 9.22 | inactive | inactive | 2.51 µM (active) | inactive |  |  | 
CCCCNc1nc(SC)nc2nc[nH]c12 | > 11.4 | 1.1 | 0.316 µM (active) | 9.44 | -3.88 | > 46 | > 9.22 | inactive | inactive |  | inactive |  |  | 
c1ccc(C2=NN[C@@H]3c4ccccc4-c4ccccc4N3C2)cc1 | > 11.4 | -18.5 | 0.2 µM (active) | -9.73 | -6.54 | > 46 | > 9.22 | inactive | inactive |  | inactive |  |  | 
Cn1c(=O)c2[nH]c(CCCc3ccc([N+](=O)[O-])cc3)nc2n(C)c1=O | > 11.4 | 1.15 | inactive | -1.84 | 6 | > 46 | > 9.22 | inactive | inactive |  | inactive |  |  | 
CC(C)(C)CC(C)(C)c1cc(O)c(O)c(CN2CCCCC2)c1 | > 11.4 | 0.737 | inactive | -28.7 | 3.86 | > 46 | > 9.22 | inactive | inactive |  | inactive |  |  | 
C(=N/Nc1nnc2c(n1)[nH]c1ccccc12)/c1cccnc1 | > 11.4 | -0.49 | 0.631 µM (active) | 1.85 | -7.13 | > 46 | > 9.22 | inactive | inactive | 3.98 µM (active) | inactive |  |  | 
Cc1ccc2nc(CC(=O)c3ccc4ccccc4c3)c(=O)[nH]c2c1 | > 11.4 | 6.36 | 2 µM (active) | -17.8 | 12.1 | > 46 | > 9.22 | inactive | inactive |  | inactive |  |  | 
O=c1oc2cc(N=Cc3ccc4c(c3)OCO4)ccc2c2ccccc12 | > 11.4 | 7.4 | 0.00794 µM (active) | 12.7 | -1.72 | > 46 | > 9.22 | inactive | inactive | 3.98 µM (active) | inactive |  |  | 
